Drawing on PubChem BioAssay (EPA / NIEHS), this text covers outcome and AC50 for 14 molecules.

Assay [1] is described as follows: CCTE_Padilla_ZF_Score.General: CCTE's 144 Hour Post-fertilization zebrafish Assay Score for General Malformation, Padilla Lab (AID 2284411). The gist of the method:
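Malformation, death and hatching were scored at 6 dpf by two blinded observers under a stereo microscope. Embryos were dosed singly from 6-8 hpf in sealed plates of 10% Hanks' at 26C and rinsed on 5 dpf; DMSO baseline.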

Assay [2] in a line: CCTE_Padilla_ZF_Score.Edema: CCTE's 144 Hour Post-fertilization zebrafish Assay Score for Edema Malformation, Padilla Lab (AID 2284406). The gist of the method:
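Edema scored at 6 dpf by two blinded observers under a stereo microscope, in single outbred wild-type larvae exposed from 6-8 hpf in sealed wells (Hanks', 26C, 14:10 h light) and chemical-free after a 5 dpf rinse.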

Assay [3] in a line: CCTE_Padilla_ZF_Score.Spine: CCTE's 144 Hour Post-fertilization zebrafish Assay Score for Spine Malformation, Padilla Lab (AID 2284407). The gist of the method: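 Spine malformation scored at 6 dpf by two independent blinded observers under stereomicroscope, after static sealed exposure from 6–8 hpf at 26C in Hanks' solution with rinse on 5 dpf. Positive-direction fit against DMSO control.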

The nature of assay [4]: CCTE_Padilla_ZF_Score.Swim_bladder: CCTE's 144 Hour Post-fertilization zebrafish Assay Score for Swim Bladder Malformation, Padilla Lab (AID 2284408). The gist of the method:
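Swim bladder inflation scored at 6 dpf by two blinded observers under a stereo microscope. Exposure ran from 6–8 hpf in sealed wells of 10% Hanks' at 26C, with rinsing at 5 dpf; DMSO served as baseline.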

A short description of assay [5]: CCTE_Padilla_ZF_Score.Position: CCTE's 144 Hour Post-fertilization zebrafish Assay Score for Position, Padilla Lab (AID 2284409). Put shortly: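 Wild-type zebrafish embryos (with chorions) exposed singly from 6–8 hpf in sealed wells of Hanks' solution at 26C, rinsed at 5 dpf. At 6 dpf, blinded assessors scored abnormal water-column position by brightfield stereomicroscopy, relative to DMSO.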

Assay [6] can be described thus: CCTE_Padilla_ZF_Score.Living: CCTE's 144 Hour Post-fertilization zebrafish Assay Score for Viability, Padilla Lab (AID 2284410).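 Also: larval death at 6 dpf judged by absent heartbeat or coagulation.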 The gist of the method: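 Mortality at 6 dpf, judged as absent heartbeat or coagulation by two blinded observers, after sealed static exposure beginning at 6–8 hpf at 26C. Larvae were rinsed free of chemical at 5 dpf, and activity was fitted relative to DMSO.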

The nature of assay [7]: CCTE_Padilla_ZF_Score.Tail: CCTE's 144 Hour Post-fertilization zebrafish Assay Score for Tail Malformation, Padilla Lab (AID 2284414). The gist of the method:
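Tail malformations were scored at 6 dpf by two blinded assessors under a stereo microscope. Chorionated embryos had been exposed from 6-8 hpf in sealed wells of 10% Hanks' at 26 C, then rinsed free of chemical at 5 dpf.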

Assay [8] in a line: CCTE_Padilla_ZF_Score.Blood_pooling: CCTE's 144 Hour Post-fertilization zebrafish Assay Score for Blood Pooling, Padilla Lab (AID 2284415). The gist of the method: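 Blood pooling was scored at 6 dpf under a stereo microscope by two blinded assessors, fitted upward against DMSO. Single embryos were dosed at 6–8 hpf in 10% Hanks', kept sealed at 26C (14:10 h cycle) and rinsed at 5 dpf.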

The nature of assay [9]: CCTE_Padilla_ZF_Score.Any: CCTE's 144 Hour Post-fertilization zebrafish Assay Score for Any Mortality or Malformation, Padilla Lab (AID 2284416). The gist of the method:
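Wild-type zebrafish embryos with chorions, one per well in 10% Hanks' from 6–8 hpf, dosed in sealed plates at 26 C, 14:10 h light:dark; rinsed at 5 dpf; blinded scoring at 6 dpf for death or malformation, versus DMSO.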

Assay [10] deals with SRY-box transcription factor 2 (SOX2) Protein Expression, Deisenroth Lab, SOX2 (gene 6657). In words: CCTE_Deisenroth_DEVTOX-GLR_Endo_SOX2: CCTE's DevTox GLR-Endo Assay Evaluation of SRY-box transcription factor 2 (SOX2) Protein Expression, Deisenroth Lab (AID 2284412; active = hit-call score of the fitted dose curve at least 0.9, where 1 is the maximum). The gist of the method: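 Endpoint is percent SOX2-positive cells (SOX2+ count/total cells) minus 0.2% DMSO control, from high-content imaging of fixed, nuclear-stained RUES2-GLR cells. Dosing twice at 24 h intervals over 48 h differentiation, 1 nM–200 uM in 10 points.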

Assay [11] concerns SRY-box transcription factor 17 (SOX17) Protein Expression, Deisenroth Lab, SOX17 (gene 64321). Kind of assay: CCTE_Deisenroth_DEVTOX-GLR_Endo_SOX17: CCTE's DevTox GLR-Endo Assay Evaluation of SRY-box transcription factor 17 (SOX17) Protein Expression, Deisenroth Lab (AID 2284413). The gist of the method:
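Fluorescent microscopy of a SOX17 reporter in RUES2-GLR pluripotent cells scored endoderm differentiation after 48 h and two 24-h-spaced exposures. Values are percent change in SOX17+ population against 0.2% DMSO, n=4 experimental replicates.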

Assay [12] can be described thus: CCTE_Deisenroth_DEVTOX-GLR_Endo_CellCount: Viability Assessment in CCTE's DevTox GLR-Endo Assay, Deisenroth Lab (AID 2284420). The gist of the method:
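RUES2-GLR pluripotent cells seeded 24 h, then differentiated 48 h in defined media with two chemical exposures 24 h apart. Nuclei counted by high-content imaging; 10-point 1 nM–200 uM series; percent change versus 0.2% DMSO.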

For assay [13], the system named is SRY-box transcription factor 17 (SOX17) Protein Expression, Deisenroth Lab, SOX17 (gene 64321). In words: CCTE_Deisenroth_DEVTOX-GLR_Pluri_SOX17: CCTE's DevTox GLR-Pluri Assay Evaluation of SRY-box transcription factor 17 (SOX17) Protein Expression, Deisenroth Lab (AID 2284427; active = hit-call score of the fitted dose curve at least 0.9, where 1 is the maximum). The gist of the method: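 RUES2-GLR pluripotent cells were induced toward endoderm over 48 h and received two compound doses 24 h apart, in a 10-point series from 1 nM to 200 uM. The percentage of SOX17+ cells among total cells was measured by high-content imaging and reported minus the 0.2% DMSO control.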

The test system of assay [14] is SRY-box transcription factor 2 (SOX2) Protein Expression, Deisenroth Lab, SOX2 (gene 6657). In words: CCTE_Deisenroth_DEVTOX-GLR_Pluri_SOX2: CCTE's DevTox GLR-Pluri Assay Evaluation of SRY-box transcription factor 2 (SOX2) Protein Expression, Deisenroth Lab (AID 2284428). Put shortly:
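RUES2-GLR human pluripotent cells, two exposures 24 h apart over 48 h differentiation; 10-point series 1 nM - 200 uM. High-content imaging gives SOX2+ cells divided by cell count, reported as percent change versus 0.2% DMSO.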

Assay [15] relates to Brachyury (BRA) Protein Expression, Deisenroth Lab, TBXT (gene 6862). Kind of assay: CCTE_Deisenroth_DEVTOX-GLR_Pluri_BRA: CCTE's DevTox GLR-Pluri Assay Evaluation of Brachyury (BRA) Protein Expression, Deisenroth Lab (AID 2284429; active = hit-call score of the fitted dose curve at least 0.9, where 1 is the maximum). The gist of the method: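 Mesoderm readout after 48 h differentiation of human RUES2-GLR cells, dosed twice (24-h intervals) at 1 nM - 200 uM. BRA+ frequency from fluorescence imaging of fixed, nuclear-stained cells, DMSO-corrected.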

Assay [16] is described as follows: CCTE_Deisenroth_DEVTOX-GLR_Pluri_CellCount: Viability Assessment in CCTE's DevTox GLR-Pluri Assay Evaluation of Total Cell Counts, Deisenroth Lab (AID 2284430). The gist of the method: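 Cytotoxicity readout: fluorescent nuclei counts by high-content imaging, expressed as percent change relative to 0.2% DMSO. Human RUES2-GLR pluripotent line differentiated 48 h, dosed twice at 24-h intervals across 1 nM - 200 uM (10 points).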

Assay [17] deals with TTR (gene 7276). Kind of assay: CCTE_GLTED_hTTR_0.125uM: CCTE's human Transthyretin (hTTR) Inhibition Assay, with 0.125uM TTR, Great Lakes Toxicology and Ecology Division (GLTED) Lab (AID 2284431).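 Also: hits lower the fluorescence signal relative to DMSO baseline.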 The gist of the method: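 Cell-free displacement of ANSA probe from 0.125uM TTR after 2 h incubation with chemical. Fluorescence read at 380 nm excitation/475 nm emission; loss of signal relative to DMSO indicates T4-site displacement.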

Inconclusive results are not listed. Activity calls are given as the source filed them. The calls were made as follows, unless noted: active = hit-call score of the fitted dose curve at least 0.9, where 1 is the maximum; inactive = score below 0.9.

With `CC1=CC(C)C(C=O)C(C)C1` (centres undefined) (tested in a mixture with another compound), the molecule was classed as inactive in [1].
As to `C=C(C)C(=O)OCCC(F)(F)C(F)(F)C(F)(F)C(F)(F)C(F)(F)C(F)(F)C(F)(F)C(F)(F)F`, the molecule was called inactive in [2], in [3], in assay [4], in assay [5], in [6] and in [1]. The result in [7], in assay [8] and in assay [9] was inactive.
Take `CC(C)Cc1ccc(C(C)C(=O)O)cc1` (centres undefined): the molecule was classed as inactive in [10], in assay [11], in [12], in assay [13], in assay [14] and in [15]. The molecule was called inactive in assay [16].
Regarding `CCCCCCCCCC(=O)OCC`, the molecule was called inactive in [1].
In the case of `O=c1cc(-c2ccc(O)cc2)oc2cc(O)cc(O)c12`, the AC50 in assay [17] was 0.035 µM (active).
For `CCCCCCCCCOS(=O)(=O)O`, in assay [17], the AC50 was 8.43 µM (active).
Still for that read-out and setting: the same measure for `CCCCCCCCOS(=O)(=O)O`: 10.6 µM (active).
Turning to `CCC(=O)OC/C=C(\C)CCC=C(C)C`, the AC50 in assay [1] is 27.3 µM (active).
With `C#C[C@]1(O)CC[C@H]2[C@@H]3CCc4cc(O)ccc4[C@H]3CC[C@@]21C`, the AC50 in assay [17] was 2.73 µM (active).
As to `O=S(=O)(O)C(F)(F)C(F)(F)OC(F)(F)C(F)(F)F`, the molecule was classed as inactive in [2], in assay [3], in [4], in assay [5], in assay [6] and in assay [1]. In addition, the outcome in assay [7], in [8] and in assay [9] was inactive.
As for `O=C(O)C(F)(F)C(F)(F)C(F)(F)C(F)(F)C(F)(F)C(F)(F)C(F)(F)C(F)F`, the call in assay [2], in assay [3], in [4], in [5], in assay [6] and in [1] was inactive. Also, the call in assay [7] and in assay [8] was inactive. The AC50 in assay [9] is 88.5 µM (active).
For the molecule `CCCCCCCCCCCCOCCOS(=O)(=O)O`, the AC50 in assay [17] is 6.09 µM (active).
The same measure, in the same setting: the value for `CCCCCCCCOC(=O)c1ccc(O)cc1` was 2.77 µM (active).
As for `C=C1CC[C@H]2O[C@]2(C)CC[C@@H]2[C@@H]1CC2(C)C`, the AC50 in assay [1] was 65.4 µM (active).

By AC50 is commonly meant the midpoint of the concentration-response curve, whichever way the signal moves.
